Screens: PubChem BioAssay, The Scripps Research Institute Molecular Screening Center
GPR151 ag – activators of human GPR151, primary screen, cell-based, PathHunter beta-arrestin, luminescence | activation, % at 11.2 µM | 1% of 650,000 active | PathHunter beta-arrestin GPR151 cells | G-protein coupled receptor 151 (Homo sapiens), Q8TDV0; in the data active means activation above about 4.9%;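 further: 0% = median of compound wells and 100% = cells with positive control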
MITF primary – MITF inhibitors, primary screen, biochemical, AlphaScreen, human | 0.91% of 650,000 active | AlphaScreen MITF homodimerization, bead proximity signal | inhibition, % at 2.6 µM | AID 1259374, 2018 | Microphthalmia-associated transcription factor (Homo sapiens), O75030; in the data active means inhibition above about 50%;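 further: 0% = vehicle wells with protein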
Target sequence (O75030 whole entry, looked up): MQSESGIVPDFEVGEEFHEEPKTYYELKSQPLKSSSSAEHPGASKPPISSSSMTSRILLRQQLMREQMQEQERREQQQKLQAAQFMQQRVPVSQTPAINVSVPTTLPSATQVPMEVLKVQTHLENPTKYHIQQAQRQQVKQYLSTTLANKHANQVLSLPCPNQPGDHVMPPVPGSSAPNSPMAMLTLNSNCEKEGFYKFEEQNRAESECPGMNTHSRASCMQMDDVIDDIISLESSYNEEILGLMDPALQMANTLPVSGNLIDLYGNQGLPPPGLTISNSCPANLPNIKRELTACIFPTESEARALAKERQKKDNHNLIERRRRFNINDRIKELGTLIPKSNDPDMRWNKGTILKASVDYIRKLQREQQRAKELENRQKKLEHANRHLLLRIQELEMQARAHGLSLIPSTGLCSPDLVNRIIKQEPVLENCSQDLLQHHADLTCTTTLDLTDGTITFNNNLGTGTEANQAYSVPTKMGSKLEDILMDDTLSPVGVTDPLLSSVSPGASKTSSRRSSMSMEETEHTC
TEAD-YAP block – TEAD-YAP interaction inhibition, primary screen, TEAD-YAP interaction inhibitor project, luminescence, HEK-TIYL cells | 1.4% of 640,000 active | TEAD-Gal4/YAP UAS-luciferase luminescence | inhibition, % at 9.12 µM; in the data active means inhibition above about 32%;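 further: 0% = median of test compound wells and 100% = reference inhibitor wells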
FBW7 act – FBW7 E3 ligase activators, primary screen, biochemical, AlphaScreen, human; F-box/WD repeat-containing protein 7 (Homo sapiens), Q969H0; AlphaScreen FBW7–phospho-cyclin E peptide binding, activator screen; normalized activity (activation), % at 26.1 µM; 0.13% of 650,000 active; in the data active means normalized activity above about 1.9%;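 further: purified mutant Fbw7 with reduced substrate affinity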
GPR151 confirm – GPR151 activators, triplicate retest, confirmation, cell-based, PathHunter beta-arrestin, luminescence; 6,700 tested, under 10 active; shares compounds with GPR151 ag; GPR151 PathHunter beta-arrestin cells, 90 min; % of EA-reagent control over plate median; AID 1508609, 2020; activation, % at 11.2 µM;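 active means mean percent activation across replicates above the confirmation screen cutoff of 4.91%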
GPR119 counter – GPR119 activators in beta-arrestin cells, counter-screen for GPR151 activator project, cell-based, PathHunter beta-arrestin, luminescence, triplicate; shares compounds with GPR151 ag; 90 min; 0 = compound-well median, 100 = enzyme-acceptor control; activation, % at 11.2 µM; 0.3% of 6,700 active; AID 1508611, 2020;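 active means mean percent activation in the counterscreen above 29.09%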;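 further: counterscreen on off-target GPR119 to flag nonselective hits from the GPR151 activator screen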
Starred values were filed as active, the others as inactive; . = not tested or not shown. Shown are actives, neighbours in structure and some others; about 3.5% of the full set was active somewhere.

SMILES	GPR151 ag	MITF primary	TEAD-YAP block	FBW7 act	GPR151 confirm	GPR119 counter
COc1ccc(/C=N/NC(=O)c2ccn[nH]2)c(OC)c1	-1	7	-40	0	.	.
COc1cc(Br)cc2cc(C(=O)N3CC(C)CC(C)C3)c(=O)oc12 (centres undefined)	2	18	1	0	.	.
CN(c1ccccc1C(=O)O)S(=O)(=O)c1ccc2[nH]c(=O)[nH]c2c1	-1	4	-3	0	.	.
COc1ccc(-c2[nH]c(-c3ccc4c(c3)OCO4)nc2-c2ccccc2)cc1	1	-3	1	0	.	.
CC1=C(C(=O)Nc2ccc(Cl)cc2)C(c2ccc(C(C)C)cc2)NC(=O)N1 (centres undefined)	0	3	6	1	.	.
CC(Cl)C(=O)N(Cc1ccccc1)Cc1ccccc1 (centres undefined)	5.1*	-18	8	0	0	8
COc1ccc2cccc(NC(=O)c3ccco3)c2n1	6.4*	8	-1	0	0	9
Cc1cc(NCCCN2CCCC2=O)nc(-c2cccc(N)c2)n1	2	-9	-19	0	.	.
N#Cc1ccccc1S(=O)(=O)N1CCN(CN2C(=O)C(=O)N(C3CCCC3)C2=O)CC1	-2	-1	6	0	.	.
Cc1nc(NCC2CC2)sc1-c1ccn(-c2cccc(F)c2)n1	5.8*	0	9	0	0	-2
COc1ccc(/C=C/C(=O)NCc2ccccn2)cc1	0	-10	-22	0	.	.
CC(C)(C)CN1CCc2nnc(CNC(=O)c3cccc(F)c3)n2CC1	1	5	9	0	.	.
COc1cc(Br)cc2cc(C(=O)Nc3ccc(O)cc3)c(=O)oc12	7.6*	-17	-1	0	0	8
CN(C)CCCNC(=O)C(=O)NCC(c1ccco1)S(=O)(=O)c1ccc(Cl)cc1 (centres undefined)	1	0	-2	0	.	.
Cc1ccc(C(=O)NC(C)C2CC3CCC2C3)cc1 (centres undefined)	10*	0	-12	0	1	3
Cc1c(NC(=O)CSc2ccc(C(C)(C)C)cc2)c(=O)n(-c2ccccc2)n1C	8.2*	11	10	0	0	0
CC(C)NC(=O)c1cccc(NC(=O)Nc2ccc(-c3cn[nH]c3)cc2OCCN(C)C)c1	5.3*	-38	-2	0	1	-3
COc1ccc(CN2CCC3(CCC(CNS(=O)(=O)C(C)C)O3)CC2)cc1 (centres undefined)	6.3*	-3	0	0	0	3
COC(=O)c1c(NC(=O)c2ccc([N+](=O)[O-])cc2)sc(C(=O)N2CCOCC2)c1C	5.5*	13	-1	0	1	4
CCC(C)Nc1c(-c2ccccc2)c(=O)c1=O (centres undefined)	1	9	9	0	.	.
COc1cccc(-c2nc(C3CCCN3C(=O)CC(C)CC(=O)O)n3ccccc23)c1 (centres undefined)	0	-11	-6	-1	.	.
CCOc1ccccc1NC(=O)c1c(NCc2ccc(C)o2)sc2c1CCC(C)C2 (centres undefined)	1	12	10	0	.	.
CC(C)N(C(=O)Cn1c(SCC(=O)N2CCCC2)nc2ccccc21)C(C)C	7.9*	0	-5	0	0	5
COC(=O)C1CCCCN1Cc1ccc2c(c1)CN(Cc1cnn(C)c1C)CCO2 (centres undefined)	5.9*	0	3	0	1	0
Cc1cc(C)c(NC(=O)C2(C)CC3c4ccccc4C2c2ccccc23)c(C)c1 (centres undefined)	1	9	0	0	.	.
COC(=O)c1cccc(C(=O)N2CCC[C@@H]3CN(C(=O)C(C)C)CC[C@H]32)c1	7.1*	5	-6	0	0	11
Cc1cccc(C(=O)Oc2ccc(/C=N/N=C(N)N)cc2)c1	8.5*	-14	65*	0	-1	-14
